Compound activity (PubChem)
The list is not random: actives were taken first. Their share in the collection is about 6.2%.
AHR act: activators of human aryl hydrocarbon receptor. P35869. AHR-responsive luciferase reporter cells, luminescence. activation, % at 5 µM. hit rate 2.5% among 320,000. AID 2796; in the data active means activation above about 47%;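 further: 0% = vehicle wells and 100% = reference agonist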
NTR1 ag: activates human neurotensin receptor 1; P30989; NTR1-U2OS beta-arrestin-GFP spot imaging, agonist mode; activation, % at 20 µM; hit rate 0.17% among 330,000;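 active means activation at or above 40% of the spot to cytoplasm intensity ratio, with at least 20 cells analyzed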;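 further: 0% = DMSO without peptide and 100% = 100 nM NTR1 peptide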
Target sequence (P30989 whole entry, looked up): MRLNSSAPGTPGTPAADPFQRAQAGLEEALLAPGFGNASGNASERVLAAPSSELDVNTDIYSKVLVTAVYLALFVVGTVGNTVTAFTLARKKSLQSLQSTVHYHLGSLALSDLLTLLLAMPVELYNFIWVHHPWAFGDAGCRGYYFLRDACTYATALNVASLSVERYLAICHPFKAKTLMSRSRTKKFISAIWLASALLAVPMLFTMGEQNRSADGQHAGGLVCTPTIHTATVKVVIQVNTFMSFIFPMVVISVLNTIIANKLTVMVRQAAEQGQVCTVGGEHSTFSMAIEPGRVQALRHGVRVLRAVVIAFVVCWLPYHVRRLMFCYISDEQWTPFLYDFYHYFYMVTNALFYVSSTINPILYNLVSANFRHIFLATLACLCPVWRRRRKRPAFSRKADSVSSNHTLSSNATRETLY
AI-2 QS modul: modulates the Vibrio harveyi AI-2 quorum sensing system; hit rate 0.4% among 300,000; Vibrio harveyi JMH597 AI-2 luminescence/OD600 ratio, 9 h; active compounds read low; strain lacks LuxN and CqsS sensors; 0 = neutral-control median; activity change, % at 7.5 µM; AID 2094; in the data active means activity change below about -75%, passing the limit was not always enough;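 further: luminescence divided by OD600 gain over 9 h not by final OD600 alone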
Mot1-301 SUMO: inhibitors of SUMOylation pathway: yeast Mot1-301 growth rescue. S. cerevisiae Mot1-301 growth rescue, ATP luminescence, 38.5C; percent above DMSO median, 100 means doubled. growth rescue, % at 18.8 µM. hit rate 1% among 320,000. AID 2716;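 active means every valid replicate shows activation above 250% relative to neutral control wells; inactive means the rest, any valid replicate at or below 250%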;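 further: OY570 slx delta 5 strain wells were the positive control but not used for scaling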
NR3A LBD binder: NR3A (human) ligand-binding domain modulation; hit rate 2.5% among 340,000; NR3A LBD differential scanning fluorimetry, Tm shift; 0% = protein alone, 100% = glycine-bound protein; AID 1259313; Tm shift relative to glycine control, % at 25 µM;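 active means melting temperature shift of at least 10% of the positive control shift, at one fixed dose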
H9c2 protect: modulators protecting cardiomyocytes from myocardial damage | H9c2 cardiomyocytes, H2O2 injury protection, ATPLite, 2 h | protection from H2O2 cell death, % at 20 µM | hit rate 0.63% among 360,000;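 active means compounds giving at least 50% protection of heart cells from peroxide-induced death in the single-dose screen, raw or plate-pattern-corrected value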;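 further: 0% = DMSO wells with peroxide and 100% = DMSO wells without peroxide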
* = called active by the depositor.

How did CN(C(=O)c1ccc(Cl)cc1)c1ccc(OCC(=O)Nc2cc(C(=O)O)ccc2Cl)cc1 do in these assays?
NR3A LBD binder: -1

Results for COc1ccc(NC(=O)COC(=O)Cc2c[nH]c3ccccc23)cc1Cl ?
AHR act: 20; NTR1 ag: -1; Mot1-301 SUMO: 4; NR3A LBD binder: 20*; H9c2 protect: -4

What do the screens show for `COc1ccc(S(=O)(=O)N(C)C[C@H]2Oc3c(NS(=O)(=O)c4cn(C)cn4)cccc3C(=O)N([C@H](C)CO)C[C@@H]2C)cc1`?
AHR act: 1; NTR1 ag: 3; Mot1-301 SUMO: -17; NR3A LBD binder: 0; H9c2 protect: 3

Results for Nc1nc2nc[nH]c2c(=O)[nH]1 ?
AHR act: 2; NTR1 ag: 0; AI-2 QS modul: 31; Mot1-301 SUMO: 220; NR3A LBD binder: -1; H9c2 protect: 1

What do the screens show for `C#CCOCCOCCOCCNc1nc(N2CCN(C(=O)CCCCCCCCCCNC(=O)[C@H](CCCCN)n3cc(CCO)nn3)CC2)nc(N2CCN(C(=O)CCCCCCCCCCNC(=O)[C@H](CCCN=C(N)N)n3cc(C[C@@H](C)CC)nn3)CC2)n1`?
AHR act: 2; NTR1 ag: 1; Mot1-301 SUMO: -27; NR3A LBD binder: 26*; H9c2 protect: -5

How did O=C(CSC1=Nc2ccccc2C2CC=NN12)Nc1ccc(F)c(F)c1F (centres undefined) do in these assays?
AHR act: 51*; NTR1 ag: -1; Mot1-301 SUMO: 10; NR3A LBD binder: -1; H9c2 protect: -4

Results for C=CCc1c(C)nc(C)nc1N/N=C/c1ccccc1 ?
AHR act: 66*; NTR1 ag: 0; AI-2 QS modul: 3; Mot1-301 SUMO: 32; NR3A LBD binder: -1; H9c2 protect: 1

Results for CCCCCC(=O)Nc1ccc(C2C(=O)c3ccccc3C2=O)cc1 ?
AHR act: 3; NTR1 ag: 1; AI-2 QS modul: 11; Mot1-301 SUMO: 192; NR3A LBD binder: -3; H9c2 protect: -14

How did CC(C)c1ccc2nc(SCC(=O)NCC3CCCO3)c(C#N)cc2c1 (centres undefined) do in these assays?
AHR act: -1; NTR1 ag: 3; AI-2 QS modul: 28; Mot1-301 SUMO: 33; NR3A LBD binder: -2; H9c2 protect: -4

What do the screens show for `CCN(CC)S(=O)(=O)c1ccc(C)c(C(=O)Oc2cccc(-c3cnc4ccccc4n3)c2)c1`?
AHR act: -3; NTR1 ag: 0; AI-2 QS modul: 11; Mot1-301 SUMO: -21; NR3A LBD binder: 1; H9c2 protect: -7

How did COc1ccccc1OCC(O)COC(N)=O (centres undefined) do in these assays?
AHR act: -1; NTR1 ag: 2; AI-2 QS modul: 11; Mot1-301 SUMO: 19; NR3A LBD binder: 13*; H9c2 protect: 0

How did COc1ccc(Nc2cccc3ccccc23)cc1 do in these assays?
AHR act: 77*; NTR1 ag: 0; AI-2 QS modul: 26; Mot1-301 SUMO: -6; NR3A LBD binder: -5; H9c2 protect: -26

Results for CC(=O)Nc1nc(C)c(C(C)=O)s1 ?
AHR act: -4; NTR1 ag: -2; AI-2 QS modul: 9; Mot1-301 SUMO: 341*; NR3A LBD binder: 2; H9c2 protect: -2

How did C(=N\Nc1nc(-c2ccccc2)cs1)/c1ccco1 do in these assays?
AHR act: 110*; NTR1 ag: 3; AI-2 QS modul: 7; Mot1-301 SUMO: 23; NR3A LBD binder: -6; H9c2 protect: 1

Results for C=CCc1cccc(/C=N/NC(=O)C[n+]2ccccc2)c1O ?
AHR act: 1; NTR1 ag: 0; AI-2 QS modul: 6; Mot1-301 SUMO: 84; NR3A LBD binder: 2; H9c2 protect: 2

What do the screens show for `COc1ccc(NC(=O)/C(N=Nc2cc(S(=O)(=O)Nc3ccc(OC)cc3)ccc2OC)=C(\C)O)cc1`?
AHR act: 2; NTR1 ag: 0; AI-2 QS modul: 29; Mot1-301 SUMO: 94; NR3A LBD binder: 11*; H9c2 protect: -5

Results for Oc1ccc(Oc2ccc(Oc3ccc(O)cc3)cc2)cc1 ?
AHR act: -1; NTR1 ag: 4; AI-2 QS modul: 39; Mot1-301 SUMO: 271; NR3A LBD binder: -10; H9c2 protect: -11

Results for O=S(=O)(NCC1(N2CCOCC2)CCCCC1)c1ccc(Cl)cc1C(F)(F)F ?
AHR act: -1; NTR1 ag: 2; AI-2 QS modul: 9; Mot1-301 SUMO: -11; NR3A LBD binder: 0; H9c2 protect: -5

How did O=C1OC(c2ccccc2)(c2ccc3cc(O)ccc3c2)c2ccccc21 (centres undefined) do in these assays?
NR3A LBD binder: 10*; H9c2 protect: -19

What do the screens show for `Cc1ccccc1COc1cccc(/C=N/NC(=O)c2nnn(-c3nonc3N)c2C)c1`?
AHR act: -3; NTR1 ag: 6; AI-2 QS modul: 26; Mot1-301 SUMO: -1; NR3A LBD binder: -2; H9c2 protect: -4

Results for C=CCOc1ccc(CNn2c(C)n[nH]c2=S)cc1OC ?
AHR act: 6; NTR1 ag: -1; AI-2 QS modul: 32; Mot1-301 SUMO: -14; NR3A LBD binder: 0; H9c2 protect: -5

What do the screens show for `Cc1ccc(N=Cc2cccc(O)c2O)c(C)c1`?
AHR act: 7; NTR1 ag: 5; AI-2 QS modul: 7; Mot1-301 SUMO: 71; H9c2 protect: 73*

Results for C/C(=N\NC(=O)CNC(=O)c1cccc(F)c1)c1ccc2ccccc2c1 ?
AHR act: 10; NTR1 ag: -1; AI-2 QS modul: 7; Mot1-301 SUMO: -4; NR3A LBD binder: 0; H9c2 protect: -2

What do the screens show for `COc1ccc(CN2CCN(C(=O)c3ccccc3C(=O)c3ccccc3)CC2)cc1F`?
H9c2 protect: 5

Results for CCC(=O)Nc1ccc(Cl)c(NC(=S)NC(=O)COc2ccc(Cl)cc2)c1 ?
AHR act: 9; NTR1 ag: 11; AI-2 QS modul: 13; Mot1-301 SUMO: -14; NR3A LBD binder: 26*; H9c2 protect: -7

Results for CCOC(=O)C1(CC2CC2)CCN(Cc2cnc(-c3ccccc3C)nc2)CC1 ?
AHR act: 0; NTR1 ag: 0; AI-2 QS modul: 11; Mot1-301 SUMO: 946*; NR3A LBD binder: -2; H9c2 protect: -4

How did COCc1c(C(=O)Nc2ccc(Cl)cc2F)oc2ccccc12 do in these assays?
AHR act: 71*; NTR1 ag: 2; AI-2 QS modul: 11; Mot1-301 SUMO: -10; NR3A LBD binder: 3; H9c2 protect: -12

Results for Cc1cc(NC(=O)c2cccc(S(=O)(=O)N3CCCCC3)c2)no1 ?
AHR act: 1; NTR1 ag: 2; AI-2 QS modul: 28; Mot1-301 SUMO: 19; NR3A LBD binder: 1; H9c2 protect: -1

Results for CCOc1ccc(N2C(=O)/C(=C\c3ccc(O)c(OC)c3)S(=O)(=O)C2c2cccc([N+](=O)[O-])c2)cc1 (centres undefined) ?
AHR act: 1; NTR1 ag: 2; AI-2 QS modul: 10; Mot1-301 SUMO: -1; NR3A LBD binder: 10*; H9c2 protect: -12
